A selection: hits, their analogues and other compounds. The true share with any hit is near 5.7%.
MPTP inh: inhibitors of mitochondrial permeability transition pore; isolated mouse mitochondria, Ca2+ swelling absorbance, 30 min; inhibition, % at 10 µM; 1.4% of 360,000 active; AID 602449;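 active = inhibition of 50% or more, scaled per plate between neutral and stimulator controls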;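 note: 0% = DMSO wells given calcium and 100% = 1 mM EGTA wells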
rCAG RNA binder: molecules binding r(CAG) RNA repeats | inhibition, % at 3 µM | 1.3% of 370,000 active | AID 651821 | r(CAG) RNA repeat, TO-PRO-1 dye displacement fluorescence;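 active = inhibition above the plate cutoff, the mean of all test compounds on that plate plus 3 SD, cut at about 35% in these data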;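 note: 0% = DMSO alone and 100% = 100 µM mitoxantrone as full dye displacement; higher means more dye released from RNA so lower well fluorescence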
GRIN3A LBD mod: modulates the human NR3A ligand-binding domain; Tm shift relative to glycine control, % at 25 µM; NR3A LBD differential scanning fluorimetry, Tm shift; 0% = protein alone, 100% = glycine-bound protein; 2.5% of 340,000 active;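 active = melting temperature shift of at least 10% of the positive control shift, at one fixed dose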
Myeloid diff MLP: compounds promoting myeloid differentiation; AID 624256; calls only at 10 µM; ER-HoxA9 myeloid progenitors, lysozyme-GFP differentiation, flow cytometry; 1% of 360,000 active;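 active = normalized GFP-positive differentiation at or above the plate's own cutoff, the solvent-only control mean plus 3 SD; inconclusive = no clear call, values can overlap the other calls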;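 note: cells exposed to compound for four days before flow analysis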
FAS-TE inh: inhibitors of human fatty acid synthase thioesterase domain; P49327; recombinant FAS-TE, OMFH fluorogenic substrate, fluorescence endpoint; inhibition, % at 15 µM; 0.67% of 360,000 active; AID 602261;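 active = compounds whose normalised, plate-corrected inhibition of enzyme fluorescence in the single-dose primary screen is 50% or more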;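 note: 0% = DMSO with enzyme and 100% = substrate without enzyme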
Starred values were filed as active, the others as inactive; i = inactive; ? = inconclusive; / = no result given; + = active, no number.

SMILES	MPTP inh	rCAG RNA binder	GRIN3A LBD mod	Myeloid diff MLP	FAS-TE inh
CCOC(=O)c1nnn(-c2ccc([N+](=O)[O-])cc2[N+](=O)[O-])c1C	-2	3	2	i	1
O=C(CCc1ccccc1Cl)NC1CCCN(c2ccc(C(F)(F)F)cn2)C1 (stereo not given)	0	-3	-11	?	14
CC(C)NC(=O)Nc1cccc2c1O[C@H](CN(C)C(=O)NC1CCCCC1)[C@@H](C)CN([C@H](C)CO)C2=O	-1	-5	0	i	14
CN1C(=O)c2cc(NC(=O)C3CCOCC3)ccc2OC[C@@H]2O[C@@H](CC(=O)NCc3ccccc3F)CC[C@@H]21	/	0	/	/	/
COC(=O)[C@]12C[C@H](CC(=O)N3CCOCC3)C(=O)N(Cc3ccc(Cl)cc3Cl)C1=C[C@H](C(C)(C)C)O[C@@H]2C	/	3	/	/	/
CN(C(=O)CSc1nc2cc(C(=O)O)ccc2c(=O)n1Cc1ccccc1)C1CCS(=O)(=O)C1 (stereo not given)	-1	10	-2	i	-3
COC(=O)C1=C(C)N(C)C(=NCc2ccc3c(c2)OCO3)NC1c1cccc(C(F)(F)F)c1 (stereo not given)	/	9	/	/	/
O=C(COc1ccc(F)cc1)Nc1nc2c(s1)CCCC2	2	-4	14*	i	0
Cc1csc(SCC(=O)NC2CCS(=O)(=O)C2)n1 (stereo not given)	0	1	0	i	-4
O=C1[C@@H]2CSCN2C(=O)CN1Cc1ccc(F)cc1	0	0	3	i	-5
COc1ccccc1CC(Cc1nc2ccccc2[nH]1)c1nc2ccccc2[nH]1 (stereo not given)	1	8	-2	i	-3
CCOc1ccc(NC(=O)Nc2cc(C(=O)O)ccc2N2CC3CC(C2)c2cccc(=O)n2C3)cc1 (stereo not given)	-1	10	11*	i	-5
Clc1cccc(-c2ccc(-c3nc4ccccn4c3NCc3ccccc3)cc2)c1	6	10	20*	i	29
O=C(N/N=C/c1cn(-c2cccs2)nc1-c1ccccc1)c1ccccc1Cl	2	13	14*	i	36
CCNC(=O)C1CCCN(C(=O)c2cnc3ccccc3n2)CC1 (stereo not given)	2	1	/	i	-7
COc1ccc2c(c1)OC[C@H]1[C@H]2N2C(=O)c3cc(C)ccc3NC(=O)[C@@]2(C)[C@H]1c1ccccc1	0	/	-3	i	76*
Cc1nc2ccc(NS(=O)(=O)c3c(C)c(C)cc(C)c3C)cc2s1	0	4	-8	i	5
COC(=O)c1cc2c(c3c4cc(F)ccc4n(S(=O)(=O)c4cccc(C)c4)c13)C(=O)N(c1ccc(OC)cc1)C2	/	16	/	/	/
CN1CCN(S(=O)(=O)c2ccc(NC(=O)Nc3cccc(Cl)c3)cc2)CC1	17	22	14*	i	10
Clc1ccc(OCCCCCN2CCCC2)c(Br)c1	-5	0	-4	i	0
Nc1nonc1-n1nnc(C(=O)N/N=C/c2cccc(Cl)c2)c1-c1cccs1	-1	10	27*	i	26
CCCc1ncc(C(O)c2cccc3ccccc23)n1C (stereo not given)	-3	-2	12*	i	-7
COC(=O)c1oc2ccc(OC)cc2c1N	0	0	-5	+	-8
O=C(Nc1cccc(Cl)c1)c1csc([C@@H]2C[C@H](O)[C@@H](CO)O2)n1	0	1	/	i	-9
O=C(N/N=C/c1cccc(O)c1)c1cc(-c2ccc3c(c2)OCO3)n[nH]1	2	8	32*	i	10
SMILES	MPTP inh	rCAG RNA binder	GRIN3A LBD mod	Myeloid diff MLP	FAS-TE inh
c1ccc(-c2nc3ccccn3c2NCc2ccc3c(c2)OCO3)cc1	-1	-1	-2	i	5
CN(C)C(=S)N=c1ssc(=S)n1Cc1cccnc1	-1	2	27*	i	-4
O=C(Nc1nc2ncccn2c1-c1ccccc1)c1ccc(F)cc1	/	2	/	/	/
Cc1noc(C)c1NC(=O)N(C)C[C@H]1Oc2c(NC(=O)Nc3ccc(C(F)(F)F)cc3)cccc2C(=O)N([C@H](C)CO)C[C@@H]1C	-1	0	-5	i	23
CC(=O)c1c(OC(=O)c2ccccc2Br)ccc2c(C)cc(=O)oc12	-1	1	13*	i	8
O=C(N/N=C/c1ccc(-c2cccc(C(F)(F)F)c2)o1)c1cccc(F)c1	13	7	11*	i	16
O=C1CCCCCC[C@@H](O)[C@H](O)C[C@H](c2ccccc2)O1	0	1	/	i	-7
CC(C)(C)OC(=O)NCc1ccc(NC(=O)c2nc[nH]c2C(=O)NCCN(CCNC(=O)c2[nH]cnc2C(=O)Nc2ccc(CNC(=O)OC(C)(C)C)cc2)CCNC(=O)c2[nH]cnc2C(=O)Nc2ccc(CNC(=O)OC(C)(C)C)cc2)cc1	0	4	11*	i	46
O=C(O)c1ccc(S(=O)(=O)c2ccc3c(c2)C(=O)N(NC(=O)c2ccccc2)C3=O)cc1	-1	2	23*	i	2
Cc1ccc(S(=O)(=O)Nc2ccc(N3CCN(C)CC3)nc2)cc1	-1	-6	-2	+	-1
O=C(O)CCCCN1C(=O)C=CC1=O	/	1	/	/	/
Cc1ccc2nc(-c3ccc(NC(=O)CCN4C(=O)c5ccccc5C4=O)cc3)sc2c1	4	6	18*	i	-5
O=[N+]([O-])c1ccc(N=Nc2c(O)[nH]c3ccc(F)cc23)cc1	2	7	19*	i	2
COC(=O)Cc1nnn2c1[C@@H](C)[C@@H](c1ccccc1Br)OC[C@@H]2c1ccccc1	/	1	/	/	/
Cn1cnc(S(=O)(=O)Nc2ccc(Cl)c(C(F)(F)F)c2)c1	0	3	14*	i	-5
O=C(Cc1ccccc1)N/N=C/c1cc(Br)cc(Br)c1O	3	11	12*	i	26
CC(C)NC(=O)c1ccc(COc2ccc(C(C)(C)C)cc2)o1	26	-8	16*	i	-3
CC1(C)C=C2C(=NN(c3ccccc3)C(N)=C2C#N)CO1	1	5	2	+	-7
O=C(Nc1ccccc1C(=O)O)c1cccc(NC(=O)c2ccccc2Cl)c1	2	34	-3	i	-2
COc1ccc(C/C(N)=N/OC(=O)COc2ccccc2C)cc1	0	-2	11*	i	4
O=C(/C=C/c1cccs1)NC(=S)NNC(=O)c1ccccc1O	10	38*	8	/	-3
CCCCc1c(-c2ccccc2OC)ncn1Cc1cccc(-c2ccccc2)c1	31	2	/	i	6
COc1ccc(OC)c(NC(=O)c2cc(-c3cc(C)ccc3O)n[nH]2)c1	5	17	37*	i	0
CCOC(=O)N1CCC(N2C(=O)c3ccc(C(=O)Nc4cccc(OC)c4)cc3C2=O)CC1	-1	-3	11*	i	-6
COc1ccc(/C=C2\CCCC(C(=O)C(F)(F)F)=C2O)cc1	3	-1	0	i	-2
O=C(Nc1ccc2c(c1)OCO2)c1ccc(Cl)c(S(=O)(=O)N2CCOCC2)c1	0	2	18*	i	2
CCC(=O)N(C)C[C@H]1Oc2cc(Br)ccc2S(=O)(=O)N([C@@H](C)CO)C[C@H]1C	0	3	/	i	-5
